Values joined by “and” are separate entries in the source; they are usually repeats but may differ in a detail not shown here. Identical values can stand only once. Records with an inconclusive call do not appear. Active and inactive are the calls of the source. Unless noted, calls follow the shape of the dose curve; as a rule, active = well fitted curve in the direction sought with a large enough effect; inconclusive = small, poorly fitted or top-dose-only effect, or another doubt; inactive = no such curve, though single readings can be large; an effect the other way counts as inactive or inconclusive.
Key:
[1] = Cell Viability - HepG2 (AID 433; calls by dose curve;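 also: potency is read from the fitted curve at half-maximal effect; potency for ATP loss meaning cytotoxicity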); conditions: qHTS
Outline: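 Cytotoxicity is scored as loss of intracellular ATP in HepG2 cells exposed to compounds for 40 h. Concentration-response curves, normalized to DMSO and 100 uM tamoxifen, give AC50 values.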

[2] = Cell Viability - MRC5 (AID 434; calls by dose curve;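 also: potency is read from the fitted curve at half-maximal effect; potency reflects cytotoxicity seen as loss of intracellular ATP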); conditions: MRC5 lung fibroblast viability, qHTS
Outline: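 MRC5 normal human lung fibroblasts, 1500 cells/well, exposed to compound for 40 hr at 37 C. Cellular ATP was read by CellTiter-Glo luminescence; data normalized to DMSO and 100 uM tamoxifen, with AC50 from Hill fits.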

[3] = biological target: Mitogen-activated protein kinase 10 (Mus musculus) (UniProt Q61831); experiment: JNK3 AlphaScreen Assay (AID 530; active = well fitted curve in either direction with a large enough effect, not every such curve was filed as active;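 also: kinase came from lysate of stimulated human HepG2 cells; signal reports phosphorylation of biotinylated GST-cJun 1-79 at Ser73 with 10 µM ATP; % is scaled to controls: 0 for no effect and ±100 for the full control effect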); conditions: JNK3 lysate, c-Jun phosphorylation; series mostly up to 57.1 µM
Outline: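 qHTS format: compounds tested as titrations against IL-1beta/TNF-alpha-activated HepG2 lysate JNK3 with biotin-GST-cJun substrate and 10 uM ATP at room temperature. Loss of anti-phospho-cJun AlphaScreen signal indicates inhibition.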

[4] = Cell Viability - HUV-EC-C (AID 542); conditions: HUV-EC-C endothelial cell viability, qHTS; series mostly up to 92.2 µM; also: % is scaled to controls: 0 for no effect and ±100 for the full control effect; nearly all actives have a fitted effect of over 35% in size
Outline: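 HUV-EC-C normal human vascular endothelial cells, 1000 cells/well, pre-incubated 5 hr at 37 °C, then exposed to compounds for 40 hr at 37 °C in complete medium. Viability measured as intracellular ATP by CellTiter-Glo luminescence; AC50 from Hill fits.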

[5] = Cell Viability - SH-SY5Y (AID 544); conditions: SH-SY5Y neuroblastoma cell viability; viability change, negative = cytotoxic: at 92.2 µM (top of the series); also: nearly all actives have a fitted effect of over 55% in size
Outline: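 Human neuroblastoma SH-SY5Y cells (1500/well) in complete medium were exposed to compounds for 40 hr at 37 °C; intracellular ATP was then quantified by CellTiter-Glo luminescence after 20 min at room temperature. AC50 came from Hill-equation concentration-response fits.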

[6] = Cell Viability - Renal Proximal Tubule (AID 545); conditions: renal proximal tubule cells viability, at 91.7 µM (top of the series); also: nearly all actives have a fitted effect of over 40% in size
Outline: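 Cytotoxicity is scored as a concentration-dependent drop in cellular ATP in primary rat renal proximal tubule cells exposed for 40 hr. AC50 derives from Hill modelling.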

[7] = Cell Viability - Mesenchymal (AID 546); conditions: mesenchymal cells viability, qHTS; series mostly up to 91.7 µM;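 also: cells exposed to compound for 40 hours before reading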
Outline: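 Human kidney mesenchymal cells from normal renal glomeruli, 1000 cells/well, rested 5 hr at 37 °C, then treated 40 hr at 37 °C in complete medium. Cellular ATP read by CellTiter-Glo luminescence; AC50 from Hill-equation fits.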

[8] = Cellular Toxicity (caspase-3) HUV-EC-C (AID 656); conditions: HUV-EC-C cells, caspase-3 activation (apoptosis), vehicle = 0, 100 µM tamoxifen = 100%; series mostly up to 92.2 µM
Outline: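 Read-out: luminescence proportional to caspase 3/7 activity, measured 20 min after adding Caspase-Glo 3/7 reagent. Cells (HUV-EC-C) had received compound for 16 hr at 37°C. Increases relative to DMSO and 100 uM tamoxifen gave concentration-response AC50 values.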

[9] = Cellular Toxicity (caspase-3) SHSY5Y (AID 657); conditions: SH-SY5Y caspase-3 activation, DMSO zero, 10 µM staurosporine = 100%; series mostly up to 91.7 µM
Outline: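 Cells plated and incubated 5 h at 37 °C, dosed over a concentration range, incubated 16 h, then given Caspase-Glo 3/7 reagent for 1 h at room temperature before luminescence reading. Staurosporine (10 uM) defined full stimulation.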

[10] = Cellular Toxicity (caspase-3) MRC-5 (AID 659); conditions: MRC-5 cells, luminescence, normalized: DMSO 0%, 10 µM staurosporine 100%; series mostly up to 91.7 µM
Outline: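 MRC-5 human normal lung fibroblasts, 1500 cells/well, treated 16 h at 37 °C in complete medium. Caspase 3/7 measured by Caspase-Glo luminescence after 1 h at room temperature. Normalized to DMSO and 10 uM staurosporine; AC50 from Hill fit.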

[11] = Cellular Toxicity (caspase-3) Mesangial (AID 660); conditions: mesangial cells, normalized: DMSO 0%, 100 µM tamoxifen 100%; series mostly up to 91.7 µM;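 also: cells exposed to compound for 16 h before the caspase read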
Outline: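 Human renal glomerular mesangial cells (1000/well) were treated with compounds for 16 h at 37 °C in complete medium, then caspase 3/7 activity was read by Caspase-Glo luminescence. Data were normalized to DMSO and 100 uM tamoxifen; AC50 from Hill fits.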

[12] = Cell Viability - LYMP1-002 - Assay at 16 hr (AID 948); conditions: LYMP1-002 lymphoblastoid cell viability; series mostly up to 92.2 µM;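 also: 0% = DMSO alone and full effect = 92 µM tetraoctylammonium bromide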
Outline: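 Acute cytotoxicity is scored as a concentration-dependent fall in intracellular ATP in a human lymphoblastoid line (LYMP1-002) after 16 hr compound exposure at 37 C, measured by luciferase luminescence.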

[13] = MultiTox-Fluor Cytotoxicity Assay - LYMP1-003 - Dead Cells (AID 961); conditions: LYMP1-003 lymphoblastoid cells, dead-cell protease fluorescence; series mostly up to 92.2 µM;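 also: 0% = DMSO and 100% = tetraoctylammonium bromide; nearly all actives have a fitted effect of over 70% in size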
Outline: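 LYMP1-003 human lymphoblastoid cells (2500/well) exposed to compound 16 h at 37 C in complete medium; dead-cell protease read with bis-AAF-R110 fluorescence (Ex/Em 485/520) after 60 min at room temperature. Normalized to DMSO and 15 uM tetraoctylammonium bromide; AC50 from Hill fit.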

[14] = Cell Viability - LYMP1-003 - Assay at 24 hr (AID 963); conditions: LYMP1-003 lymphoblastoid cell viability; series mostly up to 92.2 µM;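 also: plate controls were DMSO only for no effect and tetraoctylammonium bromide positive control for full effect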
Outline: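 Human lymphoblastoid LYMP1-003 cells (2500/well) were rested 5 hr at 37 C, then exposed to compounds in complete medium for 24 hr at 37 C. Cellular ATP was quantified by CellTiter-Glo luminescence, and AC50 values came from Hill fits of concentration-response data.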

[15] = Cell Viability - LYMP2-015 (AID 971); conditions: LYMP2-015 lymphoblastoid cell viability; series mostly up to 92.2 µM;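 also: 0% = DMSO only and full effect = 92 µM tetraoctylammonium bromide; nearly all actives have a fitted effect of over 55% in size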
Outline: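 Human lymphoblastoid cells (2500/well) in complete medium were preincubated 5 hr at 37 C, then compound-treated 24 hr at 37 C. Intracellular ATP was read by CellTiter-Glo luminescence after 30 min at room temperature; AC50 came from Hill-equation concentration-response fits.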

[16] = Cell Viability - LYMP2-025 (AID 976); conditions: LYMP2-025 lymphoblastoid cell viability; series mostly up to 92.2 µM;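 also: plate controls were DMSO only for no effect and tetraoctylammonium bromide control for full effect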
Outline: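 Human lymphoblastoid LYMP2-025 cells (2500/well) were pre-incubated 5 hr at 37 C, then treated with compounds for 24 hr at 37 C in complete medium. Viability was read as intracellular ATP by CellTiter-Glo luminescence; AC50 from Hill fits.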

[17] = qHTS Assay for Identification of Small Molecule Inducers of Hypoxia Response (AID 2120; active = well fitted curve in the direction sought with a large enough effect in the signal ratio, with a control signal flat, not every such curve was filed as active; the % refers to the signal ratio; also: 0% is about no effect); conditions: hypoxia response reporter cells, beta-lactamase ratio readout; series mostly up to 104 µM
Outline: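 HRE-beta-lactamase reporter in CellSensor HRE-bla ME-180 cells, 2500 cells/well in Opti-MEM with 0.5% dialyzed FBS; compounds tested as titration series, 17 h at 37 degrees C. CCF4 substrate 2.5 h at room temperature; AC50 from 460/530 nm ratio.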

[18] = qHTS assay for small molecule agonists of the antioxidant response element (ARE) signaling pathway measured by Nrf2-dependant transcriptional activity - cell viability counter screen (AID 720653; active = well fitted curve in the direction sought with a large enough effect in the repeat runs; an effect the other way counts as inactive or inconclusive; also: % is scaled to controls: 0 for no effect and ±100 for the full control effect); conditions: ARE-bla HepG2 viability, CellTiter-Glo ATP luminescence, 16 h; stronger effect = lower value
Outline: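 ARE-bla HepG2 cells treated with compounds for 16 h at 37C; this counter screen measures viability as intracellular ATP by CellTiter-Glo luminescence after 30 min at room temperature.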

[19] = qHTS assay for cell viability of HEK293 cells (AID 743288); conditions: ATP luminescence (CellTiter-Glo), 18 h; max response: stronger effect = lower value; also: % is scaled to controls: 0 for no effect and ±100 for the full control effect; nearly all actives have a fitted effect of over 50% in size
Outline: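 The Tox21 protocol used parental HEK293 cells treated for 18 h at 37 C with compounds delivered by pintool; ATP-coupled luminescence after 30 min at room temperature gave viability.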

[20] = qHTS assay for cell viability of the p53RE-bla HCT-116 cell line (AID 743292); conditions: p53RE-bla HCT-116 viability, ATP luminescence, 16 h; series mostly up to 95 µM; also: % is scaled to controls: 0 for no effect and ±100 for the full control effect; nearly all actives have a fitted effect of over 55% in size
Outline: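 In this qHTS counter-screen, metabolically competent p53RE-bla HCT-116 cells were counted via their ATP content. Compounds were applied for 16 h at 37 C and luciferase-coupled luminescence was measured.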

[21] = primary cells of rat origin unless noted

Cc1ccccc1N
inactive: Potency [1] > 92 µM | Potency [2] > 92 µM | outcome [3] | Potency [4] | Potency [5] | activity change, negative = cytotoxicity [6] -0.93% | activity change, negative = cytotoxicity ([6]; primary cells of rat origin) -4.73% | outcome [7] | outcome [8] | outcome [9] | outcome [10] | outcome [11] | Potency [12] | Potency [13] | Potency [14] | Potency [15] | Potency [16] | outcome [17] | max response [18] -8.44% and 1.06% | max response [19] -10.9% and 0.49% | Potency [20]

Oc1ccc(Cl)cc1Cl
inactive: Potency [1] > 92 µM | Potency [2] > 92 µM | outcome [3] | Potency [4] | Potency [5] | activity change, negative = cytotoxicity [6, 21] -7.07% | outcome [7] | outcome [8] | outcome [9] | outcome [10] | outcome [11] | Potency [12] | Potency [13] | Potency [14] | Potency [15] | Potency [16] | outcome [17] | max response [18] -19.8% and -1.01% | max response [19] 3.78% and -2.5% | Potency [20]

c1nc[nH]n1
inactive: Potency [1] > 92 µM | Potency [2] > 92 µM | outcome [3] | Potency [4] | Potency [5] | activity change, negative = cytotoxicity [6, 21] -1.05% | outcome [7] | outcome [8] | outcome [9] | outcome [10] | outcome [11] | Potency [12] | Potency [13] | Potency [14] | Potency [15] | Potency [16] | outcome [17] | max response [18] 12.8% | max response [19] -0.284% | Potency [20]

Clc1cccc(C(Cl)(Cl)Cl)n1
inactive: Potency [1] > 92 µM | Potency [2] > 92 µM | outcome [3] | Potency [4] | Potency [5] | activity change, negative = cytotoxicity [6, 21] -6.77% | outcome [7] | outcome [8] | outcome [9] | outcome [10] | outcome [11] | Potency [12] | Potency [13] | Potency [14] | Potency [15] | Potency [16] | outcome [17] | max response [18] 1.86% and -5.38% | max response [19] 8.34% and -7.37% | Potency [20]

ClC(Cl)=C(Cl)C(Cl)=C(Cl)Cl
inactive: Potency [1] > 92 µM | Potency [2] > 92 µM | outcome [3] | Potency [4] | Potency [5] | activity change, negative = cytotoxicity [6, 21] -4.45% | outcome [7] | outcome [8] | outcome [9] | outcome [10] | outcome [11] | Potency [12] | Potency [13] | Potency [14] | Potency [15] | Potency [16] | outcome [17] | max response [18] 5.78% and -15% | max response [19] 3.55% and -1.89% | Potency [20]
